Inconclusive results are not listed. Calls of active or inactive are those of the source. The calls were made as follows: active = hit-call score of the fitted dose curve at least 0.9, where 1 is the maximum; inconclusive = response in the unintended direction; inactive = score below 0.9.
Assay: CCTE_Harrill_HTTr_CellCount_MCF7: CCTE's Cell Proliferation Assessment for the High-Throughput Transcriptomics (HTTr) Platform, Harrill Lab (AID 2284012);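 also: cells exposed to compound for six hours; intended direction is loss of nuclei count meaning fewer cells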
Excerpt: This is a cell-based assay that evaluates cell viability and cell growth using high content imaging to count the number of Hoechst-labeled nuclei that are present in an assay well in 384-well format.This is a cell-based assay that evaluates cell viability and cell growth in MCF-7 cells. This was part of a full screening experiment. High content imaging is used to count the number of Hoechst-labeled nuclei that are present in an assay well in 384-well format.The assay component endpoint CCTE_Harrill_HTTr_CellCount_MCF7 was analyzed with bidirectional fitting relation to DMSO as the negative control and baseline of activity. Using a type of viability reporter, loss-of-signal activity can be used to understand changes in cell count. To generalize the intended target to other relatable targets, this assay endpoint is annotated to cell cycle, where the subfamily is cell count.
Chemicals were tested in MCF7 cells in an eight point dilution series with a six hour exposure duration.

Row | SMILES | outcome | AC50
1 | OC[C@H]1O[C@@H]2O[C@H]3[C@H](O)[C@@H](O)[C@@H](O[C@H]4[C@H](O)[C@@H](O)[C@@H](O[C@H]5[C@H](O)[C@@H](O)[C@@H](O[C@H]6[C@H](O)[C@@H](O)[C@@H](O[C@H]7[C@H](O)[C@@H](O)[C@@H](O[C@H]1[C@H](O)[C@H]2O)O[C@@H]7CO)O[C@@H]6CO)O[C@@H]5CO)O[C@@H]4CO)O[C@@H]3CO | inactive | 
2 | O=C1CN(N=Cc2ccc([N+](=O)[O-])o2)C(=O)N1 | inactive | 
3 | Cc1ncc([C@@H](CCCCCCc2ccc3c(n2)NCCC3)CC(=O)O)cn1 |  | 321 nM (active)
4 | C=CN1CCCC1=O | inactive | 
5 | CCCCN1C(=O)[C@@H]([C@H](O)C2CCCCC2)NC(=O)C12CCN(Cc1ccc(Oc3ccc(C(=O)O)cc3)cc1)CC2 | inactive | 
6 | CCc1ccc(O)c(C(C)(C)C)c1 | inactive | 
7 | CCCCC(CC)C(=O)OCCOCCOCCOC(=O)C(CC)CCCC (stereo not drawn) | inactive | 
8 | CCCCCCCCN(C)C | inactive | 
9 | NC(=O)N(O)[C@@H]1COc2cc(OCc3ccccc3)ccc21 | inactive | 
10 | C[C@@H](Oc1ccc(CNC(=O)c2cccnc2Oc2ccc3c(c2)OCO3)c(F)c1)C(=O)O | inactive | 
11 | OC(CCl)CCl | inactive | 
12 | CCCCCCCC1CCC(=O)O1 (stereo not drawn) | inactive | 
13 | NC(=O)N1c2ccccc2C=Cc2ccccc21 | inactive | 
14 | CCCC(CCC)C(=O)O | inactive | 
15 | Cn1cc[nH]c1=S | inactive | 
16 | O=C(O)c1ccc2c(c1)nc(C(=O)NC1CCN(C3CC3)CC1)n2Cc1cc(-c2ccc(Cl)s2)on1 | inactive | 
17 | CCCCCCCC/C=C\CCCCCCCC(=O)OC[C@@H](O)[C@H]1OC[C@H](O)[C@H]1O | inactive | 
18 | C[C@]12C=CC(=O)C=C1CC[C@H]1[C@@H]3C[C@@H](O)[C@](O)(C(=O)CO)[C@@]3(C)C[C@H](O)[C@@]12F | inactive | 
19 | CCCCCCOC(=O)CC(CC(=O)OCCCCCC)(OC(=O)CCC)C(=O)OCCCCCC | inactive | 

Row | SMILES | outcome | AC50
20 | OCCNCCO | inactive | 
21 | CCOc1ccc2[nH]cc(C(=O)NCc3ccccc3)c(=O)c2n1 | inactive | 
22 | COS(C)(=O)=O | inactive | 
23 | CC(C)C(=O)Nc1ccc([N+](=O)[O-])c(C(F)(F)F)c1 | inactive | 
24 | CC1(C)C(=O)N(Cl)C(=O)N1Cl | inactive | 
25 | O=S(=O)(O)c1ccc(N=Nc2c(O)ccc3cc(S(=O)(=O)O)ccc23)cc1 | inactive | 
26 | COc1cc2c(c(OC)c1OC)-c1ccc(OC)c(=O)cc1[C@@H](NC(C)=O)CC2 | inactive | 
27 | CCN(CC)C(=S)SSC(=S)N(CC)CC | inactive | 
28 | OCc1ccccc1 | inactive | 
29 | c1ccc2c(c1)-c1cccc3c1c-2cc1ccccc13 | inactive | 
30 | CC(=O)c1ccccc1 | inactive | 
31 | O=C(NO)C1(NS(=O)(=O)c2ccc(Oc3ccc(F)cc3)cc2)CCOCC1 | inactive | 
32 | O=C(N[C@H](CO)[C@H](O)c1ccc([N+](=O)[O-])cc1)C(Cl)Cl | inactive | 
33 | CCn1nc(C)c2c1C(=O)NCC(c1ccc(O)cc1)=N2 | inactive | 
34 | Cc1nc(-c2ccccn2)ncc1C(=O)Nn1cc(C)c2cc(F)ccc21 | inactive | 
35 | CCc1cccc(CC)c1N | inactive | 
36 | CCCCOC(=O)c1ccccc1 | inactive | 
37 | NC(N)=O | inactive | 
38 | c1ccc(C(O[C@@H]2CCCN(CCc3ccc4c(c3)OCO4)C2)c2ccccc2)cc1 | inactive | 
